# Laboratory results as given in paper PMC8384837, “Expanding the binding specificity for RNA recognition by a PUF domain”.
# Numbering of substitutions follows the chain as printed.
# Columns and labels:
# Assay in all cases: yeast three-hybrid, YBZ-1, SC-Leu-His + 0.5 mM 3-AT, 4 days
# Conditions in all cases: tags: N-Gal4 AD-HA kept; label: inside an RPR1-promoter hybrid RNA with tandem MS2 sites; ssRNA
# PUM1 PUF domain R3-WWG = PUM1 PUF domain R3-WWG (Homo sapiens, UniProt Q14671 828-1176, C935W;R936W;Q939G)
# Summary of the method: (§1)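 A centromeric plasmid in strain YBZ-1 co-expressed Pumilio-1 PUF domain libraries, randomized at the three base-contacting residues of each repeat, with matching RNA elements; the strain carries a LexA–MS2 coat fusion and a HIS3 reporter. After four days on SC-Leu (input) or SC-Leu-His + 0.5 mM 3-AT (selection), the repeat regions were PCR-amplified and Illumina-sequenced. The interaction score is the log change in variant frequency from input to selection, using log2 and a pseudocount of 1 where absent.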
# PUM1 PUF domain R1-NRR = PUM1 PUF domain R1-NRR (Homo sapiens, UniProt Q14671 828-1176, S863N;Q867R)
# Summary of the method: as §1
# PUM1 PUF domain R1-MVR = PUM1 PUF domain R1-MVR (Homo sapiens, UniProt Q14671 828-1176, S863M;R864V;Q867R)
# Summary of the method: as §1
# PUM1 PUF domain R4-GPQ = PUM1 PUF domain R4-GPQ (Homo sapiens, UniProt Q14671 828-1176, N971G;H972P)
# Summary of the method: as §1
# PUM1 PUF domain R4-DYR = PUM1 PUF domain R4-DYR (Homo sapiens, UniProt Q14671 828-1176, N971D;H972Y;Q975R)
# Summary of the method: as §1
# PUM1 PUF domain R6-VWQ = biological target: T1, PUM1 PUF domain R6-VWQ (Homo sapiens, UniProt Q14671 828-1176, N1043V;Y1044W)
# T1 sequence: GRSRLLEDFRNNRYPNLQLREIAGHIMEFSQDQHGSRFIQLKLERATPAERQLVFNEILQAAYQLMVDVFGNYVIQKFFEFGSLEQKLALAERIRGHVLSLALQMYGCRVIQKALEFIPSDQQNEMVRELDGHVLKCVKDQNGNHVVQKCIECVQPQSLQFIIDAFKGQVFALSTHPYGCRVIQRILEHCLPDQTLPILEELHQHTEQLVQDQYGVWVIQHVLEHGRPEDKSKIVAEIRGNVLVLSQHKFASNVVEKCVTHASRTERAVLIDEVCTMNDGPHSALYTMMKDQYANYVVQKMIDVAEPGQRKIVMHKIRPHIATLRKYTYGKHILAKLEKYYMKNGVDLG
# Summary of the method: as §1
# PUM1 PUF domain R6-IWR = biological target: T2, PUM1 PUF domain R6-IWR (Homo sapiens, UniProt Q14671 828-1176, N1043I;Y1044W;Q1047R)
# T2 sequence: T1 sequence with V216I, Q220R
# Summary of the method: as §1
# PUM1 PUF domain R5-DHV = PUM1 PUF domain R5-DHV (Homo sapiens, UniProt Q14671 828-1176, C1007D;R1008H;Q1011V)
# Summary of the method: as §1
# PUM1 PUF domain R5-RAC = PUM1 PUF domain R5-RAC (Homo sapiens, UniProt Q14671 828-1176, C1007R;R1008A;Q1011C)
# Summary of the method: as §1
# PUM1 PUF domain R5-HRL = PUM1 PUF domain R5-HRL (Homo sapiens, UniProt Q14671 828-1176, C1007H;Q1011L)
# Summary of the method: as §1
sequence,measurement,setting,value
GGCUAGAACUAGUGGAUCCCCCGGCGCCCGGCGGCUCGAGCCCGGGUAAGUGUAAGUAGUCUGCAUGCCGCCGGGCGCCAUGCCUGCAGGUCGACUCUAGAAAACAUG,binding signal,PUM1 PUF domain R3-WWG,4.28 log2 enrichment (interaction score)
GGCUAGAACUAGUGGAUCCCCCGGCGCCCGGCGGCUCGAGCCCGGGUAAGUGUAAAUCGUCUGCAUGCCGCCGGGCGCCAUGCCUGCAGGUCGACUCUAGAAAACAUG,binding signal,PUM1 PUF domain R1-NRR,3.87 log2 enrichment (interaction score)
same,binding signal,PUM1 PUF domain R1-MVR,2.85 log2 enrichment (interaction score)
GGCUAGAACUAGUGGAUCCCCCGGCGCCCGGCGGCUCGAGCCCGGGUAAGUGUACAUAGUCUGCAUGCCGCCGGGCGCCAUGCCUGCAGGUCGACUCUAGAAAACAUG,binding signal,PUM1 PUF domain R4-GPQ,2.42 log2 enrichment (interaction score)
same,binding signal,PUM1 PUF domain R4-DYR,6.53 log2 enrichment (interaction score)
GGCUAGAACUAGUGGAUCCCCCGGCGCCCGGCGGCUCGAGCCCGGGUAAGUGAAAAUAGUCUGCAUGCCGCCGGGCGCCAUGCCUGCAGGUCGACUCUAGAAAACAUG,binding signal,PUM1 PUF domain R6-VWQ,8.55 log2 enrichment (interaction score)
same,binding signal,PUM1 PUF domain R6-IWR,1.61 log2 enrichment (interaction score)
GGCUAGAACUAGUGGAUCCCCCGGCGCCCGGCGGCUCGAGCCCGGGUAAGUGUAAUUAGUCUGCAUGCCGCCGGGCGCCAUGCCUGCAGGUCGACUCUAGAAAACAUG,binding signal,PUM1 PUF domain R3-WWG,4.2 log2 enrichment (interaction score)
GGCUAGAACUAGUGGAUCCCCCGGCGCCCGGCGGCUCGAGCCCGGGUAAGUGUCAAUAGUCUGCAUGCCGCCGGGCGCCAUGCCUGCAGGUCGACUCUAGAAAACAUG,binding signal,PUM1 PUF domain R5-DHV,3.11 log2 enrichment (interaction score)
same,binding signal,PUM1 PUF domain R5-RAC,3.54 log2 enrichment (interaction score)
same,binding signal,PUM1 PUF domain R5-HRL,2.78 log2 enrichment (interaction score)
